Experimental data published in the supplement of paper PMC10849652.
Of roughly 7,900 targets only a part is listed; those with a hit were picked by preference. About 0.6% of all pairs of compound and target were hits. A number with no mark means an inactive call.

Experiments:
Experiment in all cases: log2 fold change, soluble protein after heating vs DMSO (PISA); higher = thermal stabilisation; K562 cells, 10 uM, 30 min; active = over 0.2 and 3.5 SD of the protein, either way, in both replicates (recomputed)
[1] = compound: CN1CCN(CCOc2cc(OC3CCOCC3)c3c(Nc4c(Cl)ccc5c4OCO5)ncnc3c2)CC1 [saracatinib]
Summary of the method: (§1)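 Values are thermal stability changes relative to control samples and are taken from duplicates. They are stated as log2 fold changes. Before quantification by TMTpro 16plex LC-MS/MS with equalised channel sums, K562 cells at 2×10^6 cells/mL were treated with 10 μM compound for 30 min, heated in aliquots for 3 min across 48°C-58°C, pooled, extracted in PBS with 0.5% NP-40 at 4°C, and centrifuged at 21,000xg for 90 min to give the soluble supernatant.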

[2] = compound: CN1CCN(c2nc(C3=C(c4c[nH]c5ccccc45)C(=O)NC3=O)c3ccccc3n2)CC1 [sotrastaurin]
Summary of the method: as §1

[3] = compound: CN1CC[C@H](c2c(O)cc(O)c3c(=O)cc(-c4ccccc4Cl)oc23)[C@H](O)C1 [alvocidib]
Summary of the method: as §1

[4] = compound: CN1CCc2c(c3ccccc3n2Cc2ccc(C(=O)NO)cc2)C1 [Tubastatin A]
Summary of the method: as §1

[5] = compound: CNC(=O)C1=CC=CC=C1NC2=NC(=NC=C2Cl)NC3=C(C=C(C=C3)N4CCOCC4)OC
Summary of the method: as §1

[6] = compound: CNC(=O)c1ccc(Nc2ncc(C(F)(F)F)c(NCc3nccnc3N(C)S(C)(=O)=O)n2)cc1 [defactinib]
Summary of the method: as §1

[7] = compound: CNCc1ccc(-c2[nH]c3cc(F)cc4c3c2CCNC4=O)cc1 [rucaparib]
Summary of the method: as §1

[8] = compound: CNc1nc(-c2ccc3c(N)n[nH]c3c2)cc(N2C[C@@H](C(=O)NC3CCCCC3)CC[C@H]2C)n1
Summary of the method: as §1

[9] = compound: COC(=O)N[C@@H](C)CNc1nccc(-c2cn(C(C)C)nc2-c2cc(Cl)cc(NS(C)(=O)=O)c2F)n1 [encorafenib]
Summary of the method: as §1

[10] = compound: COC(=O)[C@H](CCSC)NC(=O)C1=C(C=C(C=C1)NC[C@H](CS)N)C2=CC=CC=C2
Summary of the method: as §1

[11] = compound: COC1=CC=C(C=C1)CN2C=CC3=C2C=C(C=C3)C(=O)NO
Summary of the method: as §1

[12] = compound: CON(C)C(=O)N1N=C(c2cc(F)ccc2F)S[C@@]1(CCCN)c1ccccc1 [filanesib]
Summary of the method: as §1

[13] = compound: CO[C@H]1C[C@@H]2CC[C@@H](C)[C@@](O)(O2)C(=O)C(=O)N2CCCC[C@H]2C(=O)O[C@H]([C@H](C)C[C@@H]2CC[C@H](n3cnnn3)[C@H](OC)C2)CC(=O)[C@H](C)/C=C(\C)[C@@H](O)[C@@H](OC)C(=O)[C@H](C)C[C@H](C)/C=C/C=C/C=C/1C [zotarolimus]
Summary of the method: as §1

[14] = compound: COc1cc(C(=O)O)ccc1NC(=O)[C@@H]1N[C@@H](CC(C)(C)C)[C@](C#N)(c2ccc(Cl)cc2F)[C@H]1c1cccc(Cl)c1F [idasanutlin]
Summary of the method: as §1

[15] = compound: COc1cc(Nc2ncc3c(n2)-c2ccc(Cl)cc2C(c2c(F)cccc2OC)=NC3)ccc1C(=O)O [alisertib]
Summary of the method: as §1

[16] = compound: COc1cc2nc(-c3cc(F)ccc3O)nc(N[C@@H]3CNC[C@H]3C(C)(C)O)c2cc1OC
Summary of the method: as §1

[17] = compound: COc1cc2ncnc(Nc3ccc(F)c(Cl)c3)c2cc1OCCCN1CCOCC1 [gefitinib]
Summary of the method: as §1

[18] = compound: COc1cccc2cc(-c3nc([C@H]4CC[C@H](C(=O)O)CC4)n4ncnc(N)c34)[nH]c12
Summary of the method: as §1

[19] = compound: CS(=O)(=O)CCNCc1ccc(-c2ccc3ncnc(Nc4ccc(OCc5cccc(F)c5)c(Cl)c4)c3c2)o1 [lapatinib]
Summary of the method: as §1

[20] = compound: CS(=O)(=O)N1CCN(Cc2cc3nc(-c4cccc5[nH]ncc45)nc(N4CCOCC4)c3s2)CC1 [pictilisib]
Summary of the method: as §1

Chain of UniProt Q8WXD2 (Q8WXD2 whole entry, looked up): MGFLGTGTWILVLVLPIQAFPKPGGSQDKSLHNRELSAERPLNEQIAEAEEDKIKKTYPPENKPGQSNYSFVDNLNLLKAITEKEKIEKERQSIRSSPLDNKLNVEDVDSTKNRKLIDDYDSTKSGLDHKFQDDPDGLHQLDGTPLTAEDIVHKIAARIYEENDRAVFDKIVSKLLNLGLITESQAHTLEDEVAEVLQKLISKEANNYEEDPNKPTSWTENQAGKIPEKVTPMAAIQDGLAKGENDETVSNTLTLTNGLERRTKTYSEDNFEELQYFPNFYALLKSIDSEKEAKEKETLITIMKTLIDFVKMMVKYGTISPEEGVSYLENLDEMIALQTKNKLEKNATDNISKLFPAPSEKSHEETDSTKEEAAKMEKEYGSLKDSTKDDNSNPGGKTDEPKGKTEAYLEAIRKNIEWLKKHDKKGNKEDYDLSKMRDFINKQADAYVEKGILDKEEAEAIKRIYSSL
Chain of UniProt Q9BUV8 (Q9BUV8 whole entry, looked up): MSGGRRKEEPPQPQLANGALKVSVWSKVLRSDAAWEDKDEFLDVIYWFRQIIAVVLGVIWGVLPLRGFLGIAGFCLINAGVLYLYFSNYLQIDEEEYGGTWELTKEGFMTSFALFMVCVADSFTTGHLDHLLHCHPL
Chain of UniProt Q9UKL0 (Q9UKL0 whole entry, looked up): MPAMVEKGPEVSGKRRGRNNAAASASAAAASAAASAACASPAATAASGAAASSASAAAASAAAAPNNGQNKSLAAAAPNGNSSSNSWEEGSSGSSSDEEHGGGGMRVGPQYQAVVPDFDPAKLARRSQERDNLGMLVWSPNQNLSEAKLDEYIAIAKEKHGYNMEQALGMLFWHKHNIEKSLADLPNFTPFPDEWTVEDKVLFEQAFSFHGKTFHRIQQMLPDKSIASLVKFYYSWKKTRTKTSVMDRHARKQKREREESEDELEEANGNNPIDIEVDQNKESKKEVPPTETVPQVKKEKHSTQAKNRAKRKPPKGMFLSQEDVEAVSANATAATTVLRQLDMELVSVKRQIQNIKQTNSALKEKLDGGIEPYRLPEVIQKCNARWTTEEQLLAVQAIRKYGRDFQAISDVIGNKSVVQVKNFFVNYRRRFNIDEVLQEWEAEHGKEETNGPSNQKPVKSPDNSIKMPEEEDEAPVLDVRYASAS
Chain of UniProt O43818 (O43818 whole entry, looked up): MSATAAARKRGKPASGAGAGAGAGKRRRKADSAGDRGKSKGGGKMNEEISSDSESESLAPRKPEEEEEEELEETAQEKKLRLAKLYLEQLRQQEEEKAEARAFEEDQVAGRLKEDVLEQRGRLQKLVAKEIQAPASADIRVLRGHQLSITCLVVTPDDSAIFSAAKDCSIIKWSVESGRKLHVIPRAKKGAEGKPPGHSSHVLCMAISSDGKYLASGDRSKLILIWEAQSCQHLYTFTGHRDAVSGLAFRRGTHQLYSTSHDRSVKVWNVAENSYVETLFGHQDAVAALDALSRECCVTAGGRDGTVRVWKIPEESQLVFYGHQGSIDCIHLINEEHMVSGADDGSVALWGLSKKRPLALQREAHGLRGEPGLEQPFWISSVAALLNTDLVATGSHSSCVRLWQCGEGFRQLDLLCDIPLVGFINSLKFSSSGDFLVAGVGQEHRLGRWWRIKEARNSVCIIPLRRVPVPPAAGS
Chain of UniProt Q8WWV3 (Q8WWV3 whole entry, looked up): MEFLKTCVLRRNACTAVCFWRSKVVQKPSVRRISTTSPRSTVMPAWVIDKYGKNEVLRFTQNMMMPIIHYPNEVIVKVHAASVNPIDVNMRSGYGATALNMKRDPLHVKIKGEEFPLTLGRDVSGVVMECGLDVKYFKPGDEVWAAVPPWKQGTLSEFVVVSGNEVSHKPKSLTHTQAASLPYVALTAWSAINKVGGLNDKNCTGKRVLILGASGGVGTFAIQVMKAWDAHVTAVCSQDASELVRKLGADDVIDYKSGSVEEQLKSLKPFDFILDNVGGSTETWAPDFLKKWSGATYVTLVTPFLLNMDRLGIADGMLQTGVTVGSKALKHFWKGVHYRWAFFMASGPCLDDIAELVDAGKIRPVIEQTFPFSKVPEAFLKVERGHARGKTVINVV
Chain of UniProt Q8TD22 (Q8TD22 whole entry, looked up): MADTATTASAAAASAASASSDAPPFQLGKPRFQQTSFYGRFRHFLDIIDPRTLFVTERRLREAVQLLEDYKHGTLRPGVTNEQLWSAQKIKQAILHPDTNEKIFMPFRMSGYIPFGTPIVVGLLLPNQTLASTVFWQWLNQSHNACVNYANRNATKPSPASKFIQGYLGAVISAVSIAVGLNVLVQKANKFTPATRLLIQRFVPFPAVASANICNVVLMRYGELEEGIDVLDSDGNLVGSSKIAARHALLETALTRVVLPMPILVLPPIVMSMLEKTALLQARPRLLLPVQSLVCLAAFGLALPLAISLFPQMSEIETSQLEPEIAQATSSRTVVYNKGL
Chain of UniProt P51151 (P51151 whole entry, looked up): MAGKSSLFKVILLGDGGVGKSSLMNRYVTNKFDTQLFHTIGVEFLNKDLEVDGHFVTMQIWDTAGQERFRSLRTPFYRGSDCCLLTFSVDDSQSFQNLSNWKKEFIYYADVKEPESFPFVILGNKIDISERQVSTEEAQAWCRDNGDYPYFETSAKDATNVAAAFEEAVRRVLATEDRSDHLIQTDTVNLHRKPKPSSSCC
Chain of UniProt Q8NBJ9 (Q8NBJ9 whole entry, looked up): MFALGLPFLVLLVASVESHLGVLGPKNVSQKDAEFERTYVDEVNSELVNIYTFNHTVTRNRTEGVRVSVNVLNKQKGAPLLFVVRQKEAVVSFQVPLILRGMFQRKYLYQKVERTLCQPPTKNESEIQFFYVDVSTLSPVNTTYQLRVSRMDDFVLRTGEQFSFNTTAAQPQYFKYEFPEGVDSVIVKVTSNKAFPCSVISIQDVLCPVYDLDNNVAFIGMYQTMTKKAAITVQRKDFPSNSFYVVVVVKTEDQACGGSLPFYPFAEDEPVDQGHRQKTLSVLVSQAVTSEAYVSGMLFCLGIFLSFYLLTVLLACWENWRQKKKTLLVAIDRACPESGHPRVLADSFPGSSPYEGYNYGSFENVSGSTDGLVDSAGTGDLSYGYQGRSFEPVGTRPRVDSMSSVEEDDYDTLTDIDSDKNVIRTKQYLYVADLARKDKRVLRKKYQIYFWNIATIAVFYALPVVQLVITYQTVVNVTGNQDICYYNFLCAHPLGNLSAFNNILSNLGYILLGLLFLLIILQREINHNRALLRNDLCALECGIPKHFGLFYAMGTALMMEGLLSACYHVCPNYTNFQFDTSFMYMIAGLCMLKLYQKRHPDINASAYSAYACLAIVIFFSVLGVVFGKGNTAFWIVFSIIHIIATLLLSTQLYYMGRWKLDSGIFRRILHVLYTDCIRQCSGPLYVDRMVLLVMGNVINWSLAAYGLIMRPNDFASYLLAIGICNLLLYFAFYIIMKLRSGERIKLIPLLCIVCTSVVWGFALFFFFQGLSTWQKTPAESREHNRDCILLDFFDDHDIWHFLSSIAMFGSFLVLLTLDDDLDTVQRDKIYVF
Chain of UniProt Q9UBS8 (Q9UBS8 whole entry, looked up): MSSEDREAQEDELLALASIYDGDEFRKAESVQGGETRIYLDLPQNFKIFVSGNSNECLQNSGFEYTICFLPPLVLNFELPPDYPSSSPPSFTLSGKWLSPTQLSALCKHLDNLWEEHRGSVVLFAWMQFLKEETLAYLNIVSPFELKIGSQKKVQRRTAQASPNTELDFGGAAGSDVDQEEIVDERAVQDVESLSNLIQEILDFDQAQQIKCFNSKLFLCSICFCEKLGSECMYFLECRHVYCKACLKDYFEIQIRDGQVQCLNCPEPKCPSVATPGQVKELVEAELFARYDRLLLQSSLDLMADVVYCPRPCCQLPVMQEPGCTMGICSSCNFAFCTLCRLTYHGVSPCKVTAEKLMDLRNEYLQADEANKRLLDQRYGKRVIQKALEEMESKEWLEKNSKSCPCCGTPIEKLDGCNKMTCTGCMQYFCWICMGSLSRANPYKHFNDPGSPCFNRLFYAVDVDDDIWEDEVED
Chain of UniProt Q9NSI8 (Q9NSI8 whole entry, looked up): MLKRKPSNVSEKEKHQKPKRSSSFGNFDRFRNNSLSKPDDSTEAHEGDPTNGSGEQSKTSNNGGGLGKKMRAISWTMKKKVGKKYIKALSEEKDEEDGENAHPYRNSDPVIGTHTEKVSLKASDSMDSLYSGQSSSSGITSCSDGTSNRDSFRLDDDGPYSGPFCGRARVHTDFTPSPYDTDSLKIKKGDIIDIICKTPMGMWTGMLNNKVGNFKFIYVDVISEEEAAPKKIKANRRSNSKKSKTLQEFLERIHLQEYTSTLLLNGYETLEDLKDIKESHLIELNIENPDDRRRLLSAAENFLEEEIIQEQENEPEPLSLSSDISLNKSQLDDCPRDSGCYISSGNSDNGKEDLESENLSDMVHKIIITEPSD
Chain of UniProt Q9BQY4 (Q9BQY4 whole entry, looked up): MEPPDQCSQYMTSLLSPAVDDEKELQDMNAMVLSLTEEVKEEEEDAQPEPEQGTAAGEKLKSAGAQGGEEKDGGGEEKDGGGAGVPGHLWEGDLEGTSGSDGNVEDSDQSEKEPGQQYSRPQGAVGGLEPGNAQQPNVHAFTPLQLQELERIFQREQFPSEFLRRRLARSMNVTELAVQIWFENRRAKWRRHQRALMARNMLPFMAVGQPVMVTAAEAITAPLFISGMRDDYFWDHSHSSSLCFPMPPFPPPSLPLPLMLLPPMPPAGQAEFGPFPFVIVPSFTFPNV
Chain of UniProt Q8TC12 (Q8TC12 whole entry, looked up): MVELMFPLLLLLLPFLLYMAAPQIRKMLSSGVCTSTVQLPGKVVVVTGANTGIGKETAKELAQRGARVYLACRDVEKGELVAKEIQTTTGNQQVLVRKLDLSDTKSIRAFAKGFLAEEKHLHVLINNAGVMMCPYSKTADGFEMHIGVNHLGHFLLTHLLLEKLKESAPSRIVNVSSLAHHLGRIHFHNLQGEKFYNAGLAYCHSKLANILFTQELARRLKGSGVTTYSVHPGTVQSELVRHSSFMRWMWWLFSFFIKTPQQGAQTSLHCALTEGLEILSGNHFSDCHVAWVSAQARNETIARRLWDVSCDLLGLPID

Target | log2 fold change [1] | log2 fold change [2] | log2 fold change [3] | log2 fold change [4] | log2 fold change [5] | log2 fold change [6] | log2 fold change [7] | log2 fold change [8] | log2 fold change [9] | log2 fold change [10] | log2 fold change [11] | log2 fold change [12] | log2 fold change [13] | log2 fold change [14] | log2 fold change [15] | log2 fold change [16] | log2 fold change [17] | log2 fold change [18] | log2 fold change [19] | log2 fold change [20]
RPS18 (UniProt P62269) | -0.022 | 0.039 | 0.2 | 0.105 | 0.071 | 0.21 | 0.152 | 0.041 | 0.008 | 0.04 | -0.157 | 0.118 | 0.012 | 0.046 | -0.015 | -0.021 | -0.013 | -0.109 | 0.065 | -0.107
SIDT2 isoform 2 (UniProt Q8NBJ9) | 0.08 | 0.024 | 0.047 | -0.083 | 0.104 | -0.064 | -0.002 | -0.088 | -0.053 | -0.176 | -0.062 | -0.08 | 0.127 | 0.01 | 0.082 | -0.065 | -0.207 | 0.009 | 0.004 | 0.044
RRP9 (UniProt O43818) | 0.08 | 0.044 | 0.057 | 0 | -0.069 | -0.075 | 0.019 | -0.094 | -0.005 | 0.042 | -0.011 | 0.143 | -0.059 | 0.171 | -0.14 | -0.061 | 0.027 | 0.047 | 0.037 | -0.04
RDH11 (UniProt Q8TC12) | -0.121 | -0.019 | -0.028 | 0.003 | 0.136 | 0.001 | 0.113 | 0.019 | 0.094 | -0.086 | 0.087 | -0.046 | 0.093 | 0.032 | -0.01 | -0.333 | 0.071 | 0 | 0.03 | 0.241
RTN4IP1 (UniProt Q8WWV3) | -0.264 | 0.43 | -0.27 | 0.611 (active) | -0.066 | -0.157 | -0.178 | -0.069 | 0.02 | 0.007 | 0.206 | -0.081 | 0.097 | 1.17 (active) | -0.22 | -0.013 | 0.125 | 0.256 | 0.003 | -0.003
RCOR1 (UniProt Q9UKL0) | -0.011 | -0.047 | -0.066 | 0.028 | -0.017 | -0.119 | -0.005 | 0.073 | 0 | -0.002 | -0.039 | 0.002 | -0.044 | 0 | 0.013 | 0.003 | -0.002 | 0.015 | 0.019 | 0.005
SCG3 (UniProt Q8WXD2) | 0.191 | 0.038 | 0.106 | 0.021 | 0.091 | -0.163 | 0.046 | -0.113 | -0.069 | 0.062 | 0.002 | -0.001 | -0.044 | -0.056 | 0.128 | -0.082 | 0.089 | -0.236 | 0.07 | -0.086
RPL31 (UniProt P62899) | -0.068 | -0.003 | 0.294 | 0.147 | 0.096 | 0.282 | 0.238 | 0.121 | 0.088 | -0.052 | -0.084 | 0.277 | -0.013 | 0.151 | -0.118 | -0.013 | -0.075 | -0.25 | 0.103 | -0.092
RHOXF2 (UniProt Q9BQY4) | 0.015 | -0.002 | 0.011 | 0.042 | -0.021 | 0.008 | 0.09 | -0.074 | -0.018 | 0.066 | 0.017 | 0.013 | -0.039 | 0.02 | -0.068 | -0.001 | -0.021 | 0.056 | -0.028 | 0.088
SCAF11 (UniProt Q99590) | 0.075 | 0.227 | 1.25 (active) | -0.052 | -0.077 | 0.579 (active) | 0.35 | -0.052 | 0.042 | 0.188 | 0.365 | 0.141 | -0.029 | 0.054 | -0.1 | -0.028 | -0.013 | -0.071 | 0.156 | -0.382
SFXN5 (UniProt Q8TD22) | 0.106 | -0.014 | -0.098 | -0.053 | 0.019 | 0.017 | -0.043 | -0.038 | -0.053 | 0.045 | -0.104 | -0.007 | 0.025 | -0.172 | 0.027 | -0.019 | -0.013 | 0.035 | 0.017 | 0.061
RAB5IF isoform 5 (UniProt Q9BUV8) | 0.114 | -0.018 | -0.115 | -0.139 | -0.08 | -0.01 | -0.014 | -0.018 | 0.08 | 0.031 | 0.429 (active) | -0.243 | -0.074 | -0.015 | -0.081 | -0.021 | 0.018 | 0.002 | 0.006 | 0.006
RNF14 (UniProt Q9UBS8) | -0.02 | -0.042 | -0.112 | -0.014 | 0.007 | -0.096 | -0.015 | -0.043 | -0.027 | 0.042 | 0.034 | -0.093 | 0.018 | 0.043 | -0.035 | -0.038 | 0.003 | -0.048 | 0.006 | 0.045
SAMSN1 isoform 3 (UniProt Q9NSI8) | -0.023 | -0.081 | -0.058 | 0.036 | 0.002 | -0.051 | -0.003 | -0.029 | 0.046 | 0.024 | 0.013 | -0.021 | 0.034 | -0.026 | 0.007 | -0.001 | 0.007 | -0.029 | -0.009 | -0.001
RAB9A (UniProt P51151) | 0.015 | 0.02 | -0.04 | -0.018 | -0.054 | 0 | -0.017 | -0.02 | -0.012 | -0.013 | 0.022 | -0.074 | 0.024 | -0.026 | -0.021 | 0.008 | 0.015 | 0.067 | -0.026 | -0.011
RB1CC1 (UniProt Q8TDY2) | -0.065 | -0.108 | -0.025 | 0.117 | -0.051 | -0.042 | 0.09 | 0.049 | -0.104 | -0.025 | 0.435 (active) | -0.079 | 0.014 | -0.002 | -0.112 | 0.182 | -0.042 | -0.049 | 0.181 | 0.083
